Sm TGR inh = qHTS Assay for the Inhibitors of Schistosoma Mansoni Peroxiredoxins; purified TGR, DTNB reduction, TNB absorbance 405 nm; Potency, µM (titrated, usually from 114 µM), for the others: at the highest dose activity change, negative = inhibition, hits mostly inhibitors; 3% of 360,000 active; also: potency is read from the fitted curve at half-maximal effect; % is scaled to controls: 0 for no effect and ±100 for the full control effect; nearly all actives have a fitted effect of over 60% in size
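Kinetic colorimetric format: TGR-catalysed, NADPH-driven DTNB reduction monitored via TNB absorbance. Enzyme dispensed at 20 nM; compound exposure 15 min at room temperature before reaction start.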
Shiga inhibitor = A qHTS for Small Molecule Inhibitors of Shiga Toxin. Vero cells, Shiga toxin protein synthesis inhibition reporter. inhibition, % at 38.7 µM. 9.2% of 290,000 active; in the data active = inhibition mostly above about 28%, no sharp cut-off; inactive = mostly below about 43%; also: 0% is about no effect
Pf growth 96h = Primary qHTS for delayed death inhibitors of the malarial parasite plastid, 96 hour incubation; 6.9% of 320,000 active; Potency, µM (top dose mostly 28.7 µM), without a hit: at the top dose activity change, negative = inhibition, usual class: inhibitors; P. falciparum luciferase reporter growth, 96 h; AID 504834, 2011; also: potency is read from the fitted curve at half-maximal effect; % is scaled to controls: 0 for no effect and ±100 for the full control effect
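Parasite growth measured via integrated firefly luciferase reporter in P. falciparum. Infected erythrocytes at 2% hematocrit, 0.05% parasitemia final were treated 96 hours at 37 C under 5% CO2, and luminescence was read.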
Pf growth 48h = Primary qHTS for delayed death inhibitors of the malarial parasite plastid, 48 hour incubation. 5.9% of 310,000 active. Potency, µM (top dose mostly 28.7 µM), for inactives: at the top dose activity change, negative = inhibition, actives largely listed as inhibitors. P. falciparum luciferase growth in erythrocytes, 48 h; also: potency is read from the fitted curve at half-maximal effect; % is scaled to controls: 0 for no effect and ±100 for the full control effect
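Luminescence readout; reporter = integrated firefly luciferase in P. falciparum. RBC culture at 2% hematocrit, 0.1% parasitemia final, 37 C/5% CO2; decreased signal taken as growth inhibition.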
CHX counter = Cycloheximide Counterscreen for Small Molecule Inhibitors of Shiga Toxin. cell reporter, cycloheximide protein synthesis inhibition counterscreen. max response, %. 12% of 300,000 active; in the data active = max response mostly above about 13%, no sharp cut-off; inactive = mostly below about 14%; also: read at 38.3 µM for the half of the compounds with a filed dose; 0% is about no effect
NS1 function inh = qHTS Assay for Inhibitors of Influenza NS1 Protein Function; 0.4% of 270,000 active; Potency, µM (series often up to 46.1 µM), for the others: top-dose activity, positive = more growth; calls by dose curve; also: potency is read from the fitted curve at half-maximal effect; actives are rising curves; nearly all actives have a fitted effect of over 50% in size
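In this qHTS, NS1 from influenza A is expressed in budding yeast, where it slows growth. Cells are switched from glucose to 2% galactose medium (pH 6.0, -URA), treated with compound, and growth recovery is read at OD600.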
The depositor's hits bear a star; u = inconclusive; x = not tested or not shown; [ ] = dose if it differs, or a comment. Rows were chosen to be rich in hits. Some 21% of all compounds tested hit in one or more screens of this group. Unless noted, calls follow the shape of the dose curve; as a rule, active = well fitted curve in the direction sought with a large enough effect; inconclusive = small, poorly fitted or top-dose-only effect, or another doubt; inactive = no such curve, though single readings can be large; an effect the other way counts as inactive or inconclusive.

SMILES	Sm TGR inh	Shiga inhibitor	Pf growth 96h	Pf growth 48h	CHX counter	NS1 function inh
Cc1ccc(OCc2ccccc2C)c([N+](=O)[O-])n1	2%	34	-4%	14%	41*	-33%
Cc1scc(C(=O)N2CCN(c3ccc(Cl)cc3)CC2)c1C	7%	-7	30%	-17%	-2	-50%
CC(C)C(=O)Nc1cccc(NC(=S)NC(=O)c2cccs2)c1	u	75*	31%	99%	33*	12%
Cc1nnc(SCc2ccccc2CSc2nnc(C)s2)s1	0%	-10	61%	-3%	49*	x
O=C(CCCn1ncn2c(cc3occc32)c1=O)NCc1cccc(Cl)c1	-7%	2	u	u	6	-16%
Cc1cccc(NC(=O)Cn2c([N+](=O)[O-])cnc2C)c1C	-1%	10	-2%	6%	-1	3%
O=[N+]([O-])c1ccccc1-c1ccc(/C=N/n2cnnc2)o1	-7%	-22	50%	10%	-3	6%
Oc1ccccc1C1C=C(c2ccc3c(c2)OCO3)NC(c2cccc(F)c2)N1 (stereo not drawn)	x	96*	x	x	58*	x
CCCCOc1ccc(C(=O)NCC2(c3ccc(OC)cc3)CCOCC2)cc1	0%	-1	-20%	-20%	5	-10%
O=C(Nc1ccc(-c2cccc(F)c2)cc1)C1CCCN(Cc2ccccn2)C1 (stereo not drawn)	-33%	18	u	u	14	-19%
Cc1c(C(=O)OC2CCC(C)CC2)[nH]c2c1C(=O)CCC2 (stereo not drawn)	4%	76*	2%	-18%	43*	-60%
Cc1ccc(N2CCN(S(=O)(=O)c3ccc4oc(=O)ccc4c3)CC2)c(C)c1	11%	19	-16%	-2%	-1	-51%
CC(C)c1ccc(NC(=O)Cn2nnc(C(=O)NCc3ccco3)c2N)cc1	-11%	-3	12µM*	29%	10	-1%
CC(C)Sc1nc(NCc2ccco2)c2c3c(sc2n1)COC(C)(C)C3	22µM*	92*	u	u	21*	-58%
O=C(NC1CC1)c1cccc(S(=O)(=O)N2CCOCC2)c1	-6%	x	u	-28%	x	x
CCCCOc1ccc(CN(C)c2ncnc(N)n2)cc1	-28%	33*	-22%	9%	15*	-9%
Cc1ccc(C)c(Cn2c(=O)n(Cc3ccccc3)c(=O)c3c(C)c(C)sc32)c1	1%	x	x	x	x	x
Cc1ccc(CNC(=O)Nc2cc(C(=O)NCc3cccc(F)c3)ccc2N2CCCC2)cc1	3%	x	x	x	x	x
COCC1CCCCN1C(=O)c1ccc(OC2CCN(CCc3ccccc3)CC2)cc1 (stereo not drawn)	-18%	-7	15%	u	-4	-8%
C/C(CC(=O)Nc1ccc2c(c1)OCCO2)=N\NC(=O)c1ccccc1Cl	-14%	76	31%	33%	20*	-5%
O=C(N/N=C/c1c(Cl)cccc1Cl)c1ccc(F)cc1	3%	22	-2%	-12%	3	-3%
Cc1cccc(CN2CCC(CNC(=O)c3c(C)oc4ncnc(N5CCCCC5)c34)CC2)c1	8%	x	x	x	x	x
Cc1csc(NC(=O)NCC2CCCC(CNC(=O)Nc3nc(C)cs3)C2)n1 (stereo not drawn)	-14%	43*	u	12µM*	30*	8%
COc1ccc(CC(=O)Nc2cc(S(=O)(=O)N3CCCCC3)ccc2C)cc1OC	-1%	-5	-20%	u	-5	x
CCOC(=O)C1=C(c2ccccc2)N=c2s/c(=C\c3cccc(O)c3)c(=O)n2C1c1cccs1 (stereo not drawn)	5%	-8	u	4%	-1	-47%
SMILES	Sm TGR inh	Shiga inhibitor	Pf growth 96h	Pf growth 48h	CHX counter	NS1 function inh
Cc1nc2c(=O)n(C)c(=O)[nH]c2n1Cc1ccccc1	0%	20	-4%	24%	37*	5%
CCOC(=O)C(NC(=O)NCc1ccc(OC)cc1)(OCC)C(F)(F)F (stereo not drawn)	-2%	-6	9.3µM*	-7%	-2	-5%
Cc1cc(C2=NNC(=NCc3ccccc3)SC2)c(C)n1-c1c(C)n(C)n(-c2ccccc2)c1=O	-3%	-5	u	12µM*	-2	21%
CN(C)c1ccc(CNn2cnnc2SCC(=O)NC(C)(C)C)cc1	0%	2	18%	4%	-1	3%
CCCc1cc(=O)[nH]c(SCC(=O)Nc2cccc(S(=O)(=O)N3CCOCC3)c2)n1	2%	x	u	u	x	x
COc1cccc(NC(=O)Nc2cc(NC(=O)Nc3cccc(OC)c3)c(C)nc2C)c1	6%	-5	u	22%	6	19%
O=C(Nc1nc2ccccc2s1)c1ccc([N+](=O)[O-])o1	-18%	48*	u	-11%	33*	0%
Nc1nccc(-c2ccc(-n3cccc3)cc2)n1	-6%	53*	115%	274%	23*	x
Cc1ccc2nc(C)c(CN3CCN(c4ccc([N+](=O)[O-])cc4Cl)CC3)n2c1	1%	-5	u	u	-1	-29%
O=C(Cn1nc(-c2ccco2)ccc1=O)Nc1ccc(Cl)c(Cl)c1	7.1µM*	-5	-15%	2%	5	-10%
N#Cc1c(N2CCOCC2)nsc1-c1ccc(C(F)(F)F)cc1	6%	43	48%	87%	29*	-2%
Cc1ccc(Cn2cc(S(=O)(=O)c3ccccc3)c(=O)c3cc(F)c(N4CCOCC4)cc32)cc1	6%	x	x	x	x	x
COc1ccc(Cn2nnnc2C(c2ccccc2Cl)N2CCN(C3CCCC3)CC2)cc1 (stereo not drawn)	0%	-18	75%	15µM*	-9	-8%
CC(C)(C)OC(=O)N1CCc2nc(N3CCN(c4ncccn4)CC3)ncc2C1	11%	x	x	x	x	x
O[C@H]1[C@H]2[C@H](O)CCCN2C[C@H]1O	x	x	9.5µM*	-5%	x	x

Screening data as filed in PubChem BioAssay.
